Structures can show the parent of a compound that is named as a salt. Unmarked numbers belong to inactive results.
Tests used:
Conditions in all cases: 20 µM
[1] = system: Salmonella enterica typhimurium; test: growth AUC normalised to DMSO control (fraction of control); higher = less growth inhibition, active = hit call of the paper
Procedure, shortened: (§1)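 Three biological replicates were carried out, with OD578 read hourly for 24 h. Before inoculation at a starting OD578 of 0.01, pathogens were passaged anaerobically twice; plates were pre-reduced mGAM containing 20 μM compound and 1% DMSO, sealed with breathable membranes, and the Haemophilus parainfluenzae medium carried added hemin and NAD. Area under each growth curve was calculated by the trapezoidal rule up to the exponential-to-stationary transition and normalised to DMSO controls on the same plate.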

Shigella flexneri = test: as above
Procedure, shortened: as §1

Vibrio cholerae = test: as above
Procedure, shortened: as §1

[2] = system: Yersinia pseudotuberculosis; test: as above
Procedure, shortened: as §1

P. vulgatus RND KO = test: growth AUC normalised to DMSO control (median) (fraction of control); higher = less growth inhibition, active = hit call of the paper
Procedure, shortened: (§2)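 Anaerobic growth was tracked hourly at OD578 for 24 h in 96-well plates of mGAM seeded at OD578 0.01 with each approved-drug library compound at 20 μM and 1% DMSO. Strains had first been passaged twice overnight without oxygen. Three biological replicates were run. The reported median is the area under the curve, calculated by the trapezoidal rule on curves truncated at entry into stationary phase and normalised to vehicle wells on the same plate.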

P. vulgatus WT = test: as above
Procedure, shortened: as §2

[3] = system: S. enterica typhimurium WT; test: as above
Procedure, shortened: as §2

[4] = system: S. enterica typhimurium tolC KO; test: as above
Procedure, shortened: as §2
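Throughout, for growth AUC normalised to DMSO control (median): active when median AUC fell below 0.1.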

Compound	growth AUC normalised to DMSO control [1]	growth AUC normalised to DMSO control (Shigella flexneri)	growth AUC normalised to DMSO control (Vibrio cholerae)	growth AUC normalised to DMSO control [2]	growth AUC normalised to DMSO control (P. vulgatus RND KO)	growth AUC normalised to DMSO control (P. vulgatus WT)	growth AUC normalised to DMSO control [3]	growth AUC normalised to DMSO control [4]
Nc1nnc(-c2cccc(Cl)c2Cl)c(N)n1 [Lamotrigine]	0.963	0.933	1.03	1.01	0.95	0.986	0.957	0.962
CO[C@H]1/C=C/O[C@@]2(C)Oc3c(C)c(O)c4c(O)c(c(/C=N/N5CCN(C6CCCC6)CC5)c(O)c4c3C2=O)NC(=O)/C(C)=C\C=C\[C@H](C)[C@H](O)[C@@H](C)[C@@H](O)[C@@H](C)[C@H](OC(C)=O)[C@@H]1C [Rifapentine]	0.258 (active)	0.588 (active)	1.03	0.0449 (active)	0.0203 (active)	0.0164 (active)	0.78	0.716
C#C[C@]1(O)CC[C@H]2[C@@H]3CCC4=CC(=O)CC[C@@H]4[C@H]3CC[C@@]21C [Norethindrone]	1.01	0.977	0.996	0.988	0.997	1.03	1.01	0.993
C=CCc1ccccc1OCC(O)CNC(C)C (configuration not stated) [Alprenolol hydrochloride]	1.01	1.06	1.04	1.01	1.07	1.08	0.995	0.997
CC(C(=O)O)c1cccc(Oc2ccccc2)c1 (configuration not stated) [Fenoprofen calcium salt dihydrate]	0.995	0.924	0.945	0.987	0.99	0.983	1	0.995
CCOc1ccccc1OCC1CNCCO1 (configuration not stated) [Viloxazine hydrochloride]	0.997	0.979	0.987	0.961	1	0.985	0.99	0.995
CN(C)CCC=C1c2ccccc2C=Cc2ccccc21 [Cyclobenzaprine hydrochloride]	0.98	0.955	0.866 (active)	0.998	0.933	0.936	1	0.853
CC(C(=O)O)c1ccc(C(=O)c2ccccc2)s1 (configuration not stated) [Tiaprofenic acid]	1	1.01	0.978	1.01	1.02	1.05	1	0.992
C=CC[N@@+]12CC[C@@]34c5ccccc5N5/C=C6/[C@H]7C[C@H]8[C@@]9(CC[N@@+]8(CC=C)C/C7=C/CO)c7ccccc7N(/C=C(/[C@@H](C[C@@H]31)/C(=C\CO)C2)[C@H]54)[C@@H]69 [Alcuronium chloride]	0.94	1	1.09	1.03	1.05	1.06	1.01	1
NS(=O)(=O)c1cc2c(cc1Cl)NC(CC1CCCC1)NS2(=O)=O (configuration not stated) [Cyclopenthiazide]	1	0.972	0.98	0.971	0.978	0.993	1	0.991
COc1ccc2cc([C@@H](C)C(=O)O)ccc2c1 [(R) Naproxen sodium salt]	1.02	1.08	1.06	1.03	1.06	1.07	1	1.02
Cn1c(=O)c2c(ncn2CCO)n(C)c1=O [Etofylline]	0.998	0.993	1.01	1.01	0.998	1.02	0.999	0.993
O=C1Nc2ccc(Cl)cc2[C@@](C#CC2CC2)(C(F)(F)F)O1 [Efavirenz]	0.997	1.01	0.999	0.999	0.715	0.752	1	0.261
CC(=O)O[C@]1(C(C)=O)CC[C@H]2[C@@H]3C=C(C)C4=CC(=O)CC[C@@H]4[C@H]3CC[C@@]21C [Nomegestrol acetate]	0.991	1.03	1.06	1.01	0.963	1	1.03	0.94
CCc1oc2ccccc2c1C(=O)c1cc(Br)c(O)c(Br)c1 [Benzbromarone]	1.01	0.989	0.989	0.996	0.57	0.699	1	0.925
COC(=O)C1=C(C)NC(C)=C(C(=O)OC(C)C)C1c1cccc2nonc12 (configuration not stated) [Isradipine]	1.01	1.02	1.02	1	1.02	1.05	1.02	0.979
CC[C@]12CCCN3CCc4c(n(c5ccccc45)[C@@](O)(C(=O)OC)C1)[C@@H]32 [Vincamine]	1.02	0.979	0.995	0.989	1.02	1.05	1.02	1
NCCCCCC(=O)O [Aminocaproic acid]	0.999	1.06	1.07	1.02	1.07	1.1	1.02	1
CN(C)CCCC1(c2ccc(F)cc2)OCc2cc(C#N)ccc21 (configuration not stated) [Citalopram hydrobromide]	0.998	0.994	1	1.01	1.02	0.982	1	0.991
CCC(=O)O[C@@H](O[P@](=O)(CCCCc1ccccc1)CC(=O)N1C[C@H](C2CCCCC2)C[C@H]1C(=O)O)C(C)C [Fosinopril]	1	1.04	1.05	1	0.998	1.02	1	1.01
CC(C)NCC(O)c1cc(O)cc(O)c1 (configuration not stated) [Metaproterenol sulfate]	0.995	0.967	0.998	0.988	0.986	1	1.01	0.997
NC[C@@H]1O[C@@H](O[C@H]2[C@H](O)[C@@H](O[C@H]3O[C@H](CO)[C@@H](O)[C@H](N)[C@H]3O)[C@H](N)C[C@@H]2N)[C@@H](O)[C@H](O)[C@H]1O [Kanamycin A sulfate]	1.01	1.03	1.05	1	1.01	0.992	1.01	1.01
C#C[C@]1(O)CC[C@H]2[C@@H]3CCC4=CCCC[C@@H]4[C@H]3CC[C@@]21C [Lynestrenol]	0.997	0.973	1.01	0.972	0.945	0.976	1.02	1
CCOc1ccccc1OC(c1ccccc1)C1CNCCO1 (configuration not stated) [Reboxetine mesylate]	0.991	0.986	1.01	0.995	1.01	1.01	1	0.988
c1ccc([C@H]2CN3CCSC3=N2)cc1 [Levamisole hydrochloride]	0.99	0.967	0.981	1	1.03	1.01	1	1
CC[C@H]1OC(=O)[C@H](C)[C@@H](O[C@H]2C[C@@](C)(OC)[C@@H](O)[C@H](C)O2)[C@H](C)[C@@H](O[C@@H]2O[C@H](C)C[C@H](N(C)C)[C@H]2O)[C@](C)(O)C[C@@H](C)CN(C)[C@H](C)[C@@H](O)[C@]1(C)O [Azithromycin]	0.0316 (active)	0.0334 (active)	0.0396 (active)	0.0337 (active)	0.0189 (active)	0.0116 (active)	0.0218 (active)	0.00733 (active)
O=C(O)c1ccccc1OP(=O)(O)O [Fosfosal]	0.983	0.984	0.994	0.988	1	1.02	1	1.01
C[C@]12CCC(=O)C=C1CC[C@@H]1[C@@H]2C(=O)C[C@@]2(C)[C@H]1CC[C@]2(O)C(=O)CO [Cortisone]	0.993	0.945	0.983	0.982	0.994	1	1	0.995
COc1ccc(OC)c(C(O)CNC(=O)CN)c1 (configuration not stated) [Midodrine hydrochloride]	0.992	0.99	1.02	1.02	1.02	1.02	1.02	1

Source: the supplement of paper PMC12350171
